Measured values: PubChem BioAssay (NCATS)
Results filed as inconclusive are left out. A call without a number means that no potency is given here. The source made the active and inactive calls. The call rests on the fitted dose curve; in most records, active means well fitted inhibition curve with a large enough effect in the repeat runs; inconclusive means weak or mixed curves; inactive means no such curve, though single readings can be large or run the other way.

Molecular target: Cytochrome P450 2C9 (Homo sapiens) (UniProt P11712)
Experiment: Cytochrome P450 family 2 subfamily C member 9 (CYP2C9) small molecule antagonists: luciferase biochemical (cell-free) qHTS assay (AID 1645842); further: nearly all actives have a fitted effect of over 55% in size
Settings: P450-Glo CYP2C9 enzyme assay, luciferin luminescence; series mostly up to 57.4 µM
Method: National Center for Advancing Translational Sciences [NCATS] Assay Overview: Cytochrome P450 (CYP) enzymes are membrane-bound hemeproteins that play a key role in metabolism of drugs and xenobiotics. Assaying the effect of chemicals on CYP isozymes is useful to minimize the adverse drug reactions and toxicities in drug development process. Chemical compounds were tested for their effect on CYP enzyme activities by using P450-Glo (TM) screening systems (Promega Corporation, Madison, WI). These systems provide a luminescent method containing proluciferin substrates and are converted to luciferin products by CYP isozymes. The luciferin products formed are detected with a luciferin detection reagent, and the amount of light produced is proportional to CYP activity. P450-Glo (TM) CYP2C9 screening system (Catalog. No. V9790) was used to detect the compounds that interfere in CYP2C9 activity.
Assay Protocol Summary: Two ul of enzyme-substrate mix supplemented with 0.4% Bovine Serum Albumin was dispensed into medium binding white/solid 1536-well plates (Greiner Bio-One North America Inc., Monroe, NC) using a Flying Reagent Dispenser (FRD, Aurora Discovery, San Diego, CA). […] The assay plates were incubated at room temperature for 10 min. Then 2 ul of NADPH regeneration solution was added to each well of the assay plates using an FRD and incubated at 37C for 1 h. The reaction was stopped by adding 4 ul of detection reagent using an FRD and after 20 min incubation at room temperature, the luminescence signal was measured using a ViewLux plate reader (Perkin Elmer, Shelton, CT). Data were expressed as relative luminescence units.
Potency means the concentration at half of the fitted maximal effect.

Cytochrome P450 2C9 (Homo sapiens), sequence (P11712 whole entry, looked up): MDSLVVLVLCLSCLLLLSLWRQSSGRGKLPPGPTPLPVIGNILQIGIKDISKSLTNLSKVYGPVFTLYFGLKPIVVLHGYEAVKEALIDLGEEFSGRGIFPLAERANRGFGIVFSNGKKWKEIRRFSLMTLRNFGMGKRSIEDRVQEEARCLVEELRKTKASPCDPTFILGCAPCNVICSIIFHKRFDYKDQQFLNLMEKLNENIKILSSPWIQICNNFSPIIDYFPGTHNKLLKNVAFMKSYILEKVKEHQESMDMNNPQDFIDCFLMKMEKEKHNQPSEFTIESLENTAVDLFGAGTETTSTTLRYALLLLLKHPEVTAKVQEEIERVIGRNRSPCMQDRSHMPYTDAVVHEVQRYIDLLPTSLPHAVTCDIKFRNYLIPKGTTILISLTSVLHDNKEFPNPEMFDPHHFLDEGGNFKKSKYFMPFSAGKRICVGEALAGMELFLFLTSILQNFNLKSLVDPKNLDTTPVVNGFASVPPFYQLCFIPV

Compound | Potency
CC1=NCCc2c1[nH]c1cc(O)ccc21 | inactive
C[C@]12C[C@@H]3S[C@H]3C[C@@H]1CC[C@H]1[C@H]3CC[C@@H](O)[C@@]3(C)CC[C@@H]12 | 0.107 µM (active)
Cc1ccccc1[C@@H](C(=O)NC1CCCCC1)N(C(=O)Cn1ccnc1C)c1cccc(F)c1 | inactive
CN(C)[C@@H]1C(=O)C(C(N)=O)C(=O)[C@@]2(O)C(=O)C3C(=O)c4c(O)ccc(Cl)c4[C@@](C)(O)C3C[C@@H]12 (stereo partly specified) | inactive
CC(Cc1ccc2c(c1)OCO2)NCC(O)c1ccc(O)c(O)c1 (stereo unspecified) | 15.1 µM (active)
CCOC(=O)/C=C/[C@H](C[C@@H]1CCNC1=O)NC(=O)[C@@H](CC(=O)[C@@H](NC(=O)c1cc(C)on1)C(C)C)Cc1ccc(F)cc1 | 4.77 µM (active)
CC(C)(N)Cc1ccccc1 | inactive
CCOC(=O)C=C(C)C=CC[C@@H](C)CCCC(C)C | 10.7 µM (active)
CCOc1ccc(NC(=O)Cn2cc(C(=O)c3ccccc3)c3ccccc32)cc1 | 16.9 µM (active)
C[C@@H](C1CC[C@@]2(O)C3=CC(=O)[C@@H]4C[C@@H](O)[C@@H](O)C[C@]4(C)[C@H]3CC[C@]12C)[C@H](O)CCC(C)(C)O (stereo partly specified) | inactive
CC(=O)Oc1ccc(Cl)c2cccnc12 | inactive
CC1(C)[C@H](C=C(Cl)Cl)[C@@H]1C(=O)OCc1c(F)c(F)cc(F)c1F | 12 µM (active)
CC=CC1C(C(=O)OCc2c(F)c(F)c(COC)c(F)c2F)C1(C)C (stereo unspecified) | 10.7 µM (active)
N#CC(O[C@@H]1O[C@H](CO[C@@H]2O[C@H](CO)[C@@H](O)[C@H](O)[C@H]2O)[C@@H](O)[C@H](O)[C@H]1O)c1ccccc1 (stereo partly specified) | inactive
NCCS[As](SCCN)c1ccc(Nc2nc(N)nc(N)n2)cc1 | inactive
O=[As]O[As]=O (stereo unspecified) | inactive
CCN1CCN(C(c2ccc(Cl)cc2)c2ccc(Cl)cc2)CC1 | inactive
CNC(C)[C@@H](O)c1ccc(O)cc1 (stereo partly specified) | inactive
CCN=C1Nc2ccc(Cl)cc2C(C)(c2ccccc2)O1 (stereo unspecified) | 9.52 µM (active)
C=CCC1(CC(C)C)C(=O)NC(=O)NC1=O | inactive
CCN(CC)N(O)N=O | inactive
